TDP43 rescue – TDP-43 toxicity inhibition in yeast | TDP-43 expressing yeast growth rescue, BacTiter-Glo, 24 h | Potency, µM (top dose mostly 46.1 µM), for inactives: at the highest dose growth rescue (activation), usual class: activators | actives 1.8% (n = 410,000); further: % of control where 0% means no effect; nearly all actives have a fitted effect of over 50% in size
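Luminescence from BacTiter-Glo reports growth of TDP-43-expressing yeast after 24 hr at 30 deg C with compound. Cells were raffinose-pregrown to mid-log, then seeded in galactose medium at OD600=0.02.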
aSyn yeast inh – alpha-synuclein toxicity inhibition in yeast | Yeast expressing alpha-synuclein, growth rescue, BacTiter-Glo, 24 h | Potency, µM (doses to about 46.1 µM), inactives show at the top dose growth rescue (activation), hits mostly activators | actives 0.14% (n = 370,000); further: % of control where 0% means no effect; nearly all actives have a fitted effect of over 65% in size
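Galactose-induced alpha-syn yeast (OD600=0.02, raffinose-pregrown) + pinned cpd, 24 hr, 30 deg C; growth by BacTiter-Glo luminescence. Growth restoration scores as activation.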
FUS yeast rescue – FUS proteinopathy suppression in yeast; AID 1347120; Potency, µM (doses to about 76.6 µM), hits mostly activators; S. cerevisiae FUS-expressing, growth rescue, OD600, 24 h; actives 0.24% (n = 390,000);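 further: plate controls were DMSO vehicle for no effect and reference control for full effect; nearly all actives have a fitted effect of over 55% in size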
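Yeast expressing FUS under galactose induction, OD 0.005 in 2% galactose medium; compounds in a dilution series, 24 h at 30C. Growth rescue by absorbance at 600 nm; CP55940 positive control, DMSO negative.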
Abeta rescue – A-beta toxicity reversal in yeast | Potency, µM (series often up to 46.1 µM), actives largely listed as activators | yeast expressing A-beta42, growth rescue, OD600, 48 h; response scale: 0% DMSO, 100% iron-clioquinol control | AID 1347071 | actives 0.063% (n = 410,000); further: nearly all actives have a fitted effect of over 55% in size
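Yeast growth medium received pinned compounds, then yeast cells expressing toxic A-beta were added; plates incubated at 30 C for 48 hr. Growth read as absorbance at 600 nm, normalized to DMSO and equimolar FeCl3 plus clioquinol controls.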
The depositor's hits bear a star; [ ] = another dose, or the depositor's remark. Rows were chosen to be rich in hits. Some 2.1% of all compounds tested hit in one or more screens of this group. The call rests on the fitted dose curve; in most records, active means well fitted curve in the direction sought with a large enough effect; inconclusive means small, poorly fitted or top-dose-only effect, or another doubt; inactive means no such curve, though single readings can be large; an effect the other way counts as inactive or inconclusive. Potency means the concentration at half of the fitted maximal effect.

`CCCCCCCCC(=O)Nc1cc(C)ccc1OC` gave TDP43 rescue 7.2%, aSyn yeast inh -9.2%, FUS yeast rescue inactive and Abeta rescue inactive.
CCOC(=O)/C(=N/Nc1ccc(OC)cc1)N1CCCc2ccccc21 was read as TDP43 rescue 12.6µM*, aSyn yeast inh 0.4%, FUS yeast rescue inactive and Abeta rescue inactive.
For O=C1c2ccccc2NC(c2cn[nH]c2-c2ccc(Cl)cc2)N1O (stereo unspecified) the results were TDP43 rescue -4.1%, aSyn yeast inh -15.9%, FUS yeast rescue 25.1µM* and Abeta rescue inactive.
For CCC(=O)Nc1nc2ccccc2n1CCN1CCOCC1 the results were TDP43 rescue -0.6%, aSyn yeast inh 3.1%, FUS yeast rescue inactive and Abeta rescue inactive.
O=C(Nc1ccccn1)c1cccc(S(=O)(=O)N2CCCCC2)c1 was read as TDP43 rescue 16.3%, aSyn yeast inh 8.1%, FUS yeast rescue inactive and Abeta rescue inactive.
For O=C(CCCC(=O)OCC(Cl)=C(Cl)Cl)Nc1cccc(F)c1 the results were TDP43 rescue 14.1µM*, aSyn yeast inh 5.6%, FUS yeast rescue inactive and Abeta rescue inactive.
`Cc1ccc(Cn2c(C(CO)Nc3nc(-c4ccc(F)cc4)cs3)nc3ccccc32)cc1` (stereo unspecified) gave TDP43 rescue -70.8%, aSyn yeast inh -52.1%, FUS yeast rescue inconclusive and Abeta rescue inconclusive.
For CCOC(=O)c1[nH]c2ccccc2c1NC(=O)COC the results were TDP43 rescue 0.0%, aSyn yeast inh 0.5%, FUS yeast rescue inactive and Abeta rescue inactive.
`CC(=O)C1=C(O)C(=O)N(CC(=O)O)C1c1ccccc1Cl` (stereo unspecified) gave TDP43 rescue 15.2%, aSyn yeast inh -10.3%, FUS yeast rescue inactive and Abeta rescue inactive.
For COc1ccc([C@H]2CC(=O)C=C(c3cccc(Cl)c3)C2)cc1 the results were TDP43 rescue 17.8µM*, aSyn yeast inh 0.2%, FUS yeast rescue inactive and Abeta rescue inactive.
Screening CC(=O)NC1CC2CCCC(C1)N2S(=O)(=O)c1cccc(F)c1 (stereo unspecified) returned TDP43 rescue -4.8%, aSyn yeast inh -0.7%, FUS yeast rescue 31.6µM* and Abeta rescue inactive.
`Cc1cccc(NC(=O)c2nc[nH]c2C(=O)N[C@@H](CC(C)C)C(=O)OC(C)(C)C)c1` gave TDP43 rescue 24.1%, aSyn yeast inh -2.4%, FUS yeast rescue inactive and Abeta rescue 6.31µM*.
For COCCn1c(C)cc(C2=NNC(=Nc3ccccc3)SC2)c1C the results were TDP43 rescue -10.3%, aSyn yeast inh 1.2%, FUS yeast rescue 10µM* and Abeta rescue inactive.
Cc1ccccc1-c1cc2nc(NCc3ccncc3)n(C)c(=O)c2s1 was read as TDP43 rescue 0.0%, aSyn yeast inh 7.0%, FUS yeast rescue inactive and Abeta rescue inactive.
`Brc1ccc(-c2nnc(-c3cccnc3)o2)cc1` gave TDP43 rescue 10µM*, aSyn yeast inh 3.1%, FUS yeast rescue inactive and Abeta rescue inactive.
Screening COCc1c(C(=O)N2CCN(S(=O)(=O)c3ccccc3Cl)CC2)oc2ccccc12 returned TDP43 rescue 11.2µM*, aSyn yeast inh 4.3%, FUS yeast rescue inactive and Abeta rescue inactive.
Screening O=C(Nc1ccc(F)cc1)c1ccc2ncsc2c1 returned TDP43 rescue 25.1µM*, aSyn yeast inh -19.6%, FUS yeast rescue inactive and Abeta rescue inactive.
CC(C)CC(=O)Nc1cc(-c2ccccc2F)nn1-c1ccccc1 was read as TDP43 rescue 12.3%, FUS yeast rescue inactive and Abeta rescue inactive.
For COc1ccc(/C=C/C(=O)N2CCC(c3nc4ccccc4o3)CC2)cc1OC the results were TDP43 rescue 15.8µM*, FUS yeast rescue inconclusive and Abeta rescue inactive.
COC(=O)c1cccc(Nc2nc(-c3cccnc3)nc3ccccc23)c1 was read as TDP43 rescue 10.3%, aSyn yeast inh 6.4%, FUS yeast rescue inactive and Abeta rescue inactive.
`O=C(Cn1c2ccc(F)cc2c2nc3n(c(=O)c21)CCS3)N1CCCC1` gave TDP43 rescue -23.0%, aSyn yeast inh -1.4%, FUS yeast rescue inactive and Abeta rescue inactive.
For CCOC(=O)c1sc(NC(=O)c2c(-c3ccccc3)c(-c3ccccc3)nn(C)c2=O)nc1C the results were TDP43 rescue 15.8µM*, FUS yeast rescue inconclusive and Abeta rescue inactive.
Screening Cc1cc(C)nc(SCC2COc3ccccc3O2)n1 (stereo unspecified) returned TDP43 rescue 14.1µM*, aSyn yeast inh 9.3%, FUS yeast rescue inactive and Abeta rescue inactive.
`Cc1ccc([C@H]2C[C@H](n3cc(-c4ccc(F)cc4)nn3)[C@@H](O)CN2C(=O)c2cccs2)cc1` gave TDP43 rescue inconclusive, aSyn yeast inh 0.9%, FUS yeast rescue inactive and Abeta rescue inactive.
C[C@@H]1CN([C@@H](C)CO)C(=O)CCCn2nncc2CO[C@@H]1CN(C)S(=O)(=O)c1ccc(C#N)cc1 was read as TDP43 rescue 7.2%, aSyn yeast inh 0.5%, FUS yeast rescue inactive and Abeta rescue inactive.
For CC(=O)c1sc(N/N=C\c2ccc(Br)cc2)nc1C the results were TDP43 rescue 0.0%, aSyn yeast inh 1.1%, FUS yeast rescue inactive and Abeta rescue inactive.
For COc1ccc(C(=O)NNC(=S)NC(=O)C(C)(C)C)cc1 the results were TDP43 rescue -59.9%, aSyn yeast inh inconclusive, FUS yeast rescue inactive and Abeta rescue 5.62µM*.
Screening Cc1ccccc1-c1cc2nc(NCc3cccnc3)n(C)c(=O)c2s1 returned TDP43 rescue 1.9%, aSyn yeast inh -1.4%, FUS yeast rescue inactive and Abeta rescue inactive.
`Cc1ccc(CN2CCN(Cc3cnn(-c4ccc(F)cc4)c3)CC2CCO)o1` (stereo unspecified) gave TDP43 rescue -11.2%, aSyn yeast inh 2.2%, FUS yeast rescue inactive and Abeta rescue inactive.
For COc1ccc(N=Cc2nc(-c3ccco3)oc2O)cc1 the results were TDP43 rescue 7.08µM*, aSyn yeast inh -7.4%, FUS yeast rescue inactive and Abeta rescue inactive.
Screening CCCCn1c(SCC(=O)OCC)nc2c(sc(=S)n2-c2ccccc2OC)c1=O returned TDP43 rescue 12.6µM*, aSyn yeast inh -14.7%, FUS yeast rescue inactive and Abeta rescue inactive.
For Cc1ccc(NC(=O)COc2ccccc2C#N)cc1S(=O)(=O)N1CCCCCC1 the results were TDP43 rescue 28.2µM*, aSyn yeast inh -0.1%[1.84 µM], FUS yeast rescue inactive and Abeta rescue inactive.
For C=CCC[C@@H](Cc1ccc(F)cc1)C(=O)OC[C@H](Cc1c[nH]c2ccccc12)NC(=O)[C@H](CC=C)CC(=O)N(CCO)Cc1ccccc1 the results were TDP43 rescue 13.3%, aSyn yeast inh -4.8%, FUS yeast rescue inconclusive and Abeta rescue inactive.
`Cc1ccc(N(CC(=O)NC(C)(C)C)C(=O)CCC(=O)Nc2nccs2)cc1C` gave TDP43 rescue -8.5%, aSyn yeast inh -2.4%, FUS yeast rescue inactive and Abeta rescue inactive.
For CCOC(=O)/C(=N\Nc1cccc(Cl)c1)Sc1nnc(-c2ccc(OC)cc2)n1C the results were TDP43 rescue 31.6µM*, aSyn yeast inh -0.2% and Abeta rescue inactive.
O=[N+]([O-])c1nn(-c2ccc3c(c2)OCCO3)n(O)c1=NCc1ccc(F)cc1Cl was read as TDP43 rescue 22.4µM*, aSyn yeast inh -0.6%, FUS yeast rescue inactive and Abeta rescue inactive.
Screening CCn1c(=O)c(-c2cc(=O)[nH][nH]2)c(O)c2ccccc21 returned TDP43 rescue -4.4%, aSyn yeast inh -1.3%, FUS yeast rescue 31.6µM* and Abeta rescue inactive.

Screening results from PubChem.
